{"source": "PubChem BioAssay AID1259374", "about": "(The Scripps Research Institute Molecular Screening Center, 2018)", "note": "Among all 650,000 compounds or so, about 5,900 (0.91%) were called active. Rule as the data show it: active = inhibition above about 50%; inactive = the rest. The sample as a whole holds a higher share of actives than the screen did."}
{"molecular_target": "Microphthalmia-associated transcription factor (Homo sapiens) (UniProt O75030)", "sequence (O75030 whole entry, looked up)": "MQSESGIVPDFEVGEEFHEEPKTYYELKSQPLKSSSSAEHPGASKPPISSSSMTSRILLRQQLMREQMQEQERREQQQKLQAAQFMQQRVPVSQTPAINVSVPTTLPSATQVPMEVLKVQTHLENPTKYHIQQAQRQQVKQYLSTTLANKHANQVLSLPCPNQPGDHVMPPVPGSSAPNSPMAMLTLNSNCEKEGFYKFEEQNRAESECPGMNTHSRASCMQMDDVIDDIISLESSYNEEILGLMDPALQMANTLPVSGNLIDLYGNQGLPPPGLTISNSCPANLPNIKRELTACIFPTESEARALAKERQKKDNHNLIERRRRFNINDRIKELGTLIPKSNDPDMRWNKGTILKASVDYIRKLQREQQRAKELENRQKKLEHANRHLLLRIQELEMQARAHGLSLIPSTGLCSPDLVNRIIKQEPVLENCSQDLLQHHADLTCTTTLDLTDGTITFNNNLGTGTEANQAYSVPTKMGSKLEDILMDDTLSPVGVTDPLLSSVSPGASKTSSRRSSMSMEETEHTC", "assay": "MITF inhibitors, primary screen, biochemical, AlphaScreen, human (AID 1259374);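 also: 0% = vehicle wells with protein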", "details": "AlphaScreen MITF homodimerization, bead proximity signal; at 2.6 µM; stronger effect = higher value"}
{"molecule": "CCCn1c(=O)c(C(=O)NCc2ccc(Cl)cc2)c(O)c2ccccc21", "inhibition": "13.8% (inactive)"}
{"molecule": "COc1ccc(OCCCC(=O)Nc2ccccc2)cc1", "inhibition": "14.3% (inactive)"}
{"molecule": "CN(Cc1ccccc1)C(=O)CCC1CCN(C(=O)CCc2ccccn2)CC1", "inhibition": "-1.89% (inactive)"}
{"molecule": "Cc1nc(Nc2ccncc2)cc(-c2ccc(F)cc2)n1", "inhibition": "0.1% (inactive)"}
{"molecule": "COc1ccc(NC(=O)c2cc(S(=O)(=O)NCCc3ccccc3)ccc2F)cc1", "inhibition": "9.24% (inactive)"}
{"molecule": "COc1cc(CNC(C)(C)C)ccc1OCCO", "inhibition": "-1.33% (inactive)"}
{"molecule": "COc1ccc(CN2CCN(Cc3ccccc3OC)CC2)cc1Br", "inhibition": "77.2% (active)"}
{"molecule": "CC(=O)Nc1ccc(OCC(O)CN2CCN(c3cccc(C(F)(F)F)c3)CC2)cc1", "note": "(configuration not stated)", "inhibition": "10.8% (inactive)"}
{"molecule": "COc1cc(CN2CCN(Cc3cc(OC)c(OC)cc3OC)CC2)cc(OC)c1", "inhibition": "75.9% (active)"}
{"molecule": "Oc1c(CN2CCOCC2)ccc(CN2CCOCC2)c1O", "inhibition": "52% (active)"}
{"molecule": "c1ccc(-c2ccccc2OCCCCNCCN2CCOCC2)cc1", "inhibition": "11.5% (inactive)"}
{"molecule": "COCCn1nnnc1C(c1ccc(F)cc1)N1CCN(c2ccccc2OC)CC1", "note": "(configuration not stated)", "inhibition": "-3.53% (inactive)"}
{"molecule": "CC(=O)c1ccc(N2CN=C3SCC(=O)N3C2)cc1", "inhibition": "9.73% (inactive)"}
{"molecule": "CCCCNc1ncnc2c1[nH]c1ccc(F)cc12", "inhibition": "18% (inactive)"}
{"molecule": "NC(=O)c1c(NC(=O)CCC(=O)OCC(=O)Nc2ccccc2Cl)sc2c1CCC2", "inhibition": "-2.18% (inactive)"}
{"molecule": "Cc1cc(C)nc(NC(=O)c2ccccc2Br)c1", "inhibition": "-3% (inactive)"}
{"molecule": "O=[N+]([O-])c1cccc(C(c2nnnn2-c2cccc(Cl)c2)N2CCCCC2)c1", "note": "(configuration not stated)", "inhibition": "7.91% (inactive)"}
{"molecule": "COc1ccc(/C=C/C(=O)OCCN2CCOCC2)cc1", "inhibition": "12.6% (inactive)"}
{"molecule": "COc1ccc2[nH]c3c(c2c1)CCOC31CCN(C(=O)CC2(CC(=O)O)CCCC2)CC1", "inhibition": "-10.7% (inactive)"}
{"molecule": "CCc1ccccc1NC(=O)c1cc2nc(-c3cccs3)cc(C(F)(F)F)n2n1", "inhibition": "23.3% (inactive)"}
{"molecule": "CCOc1cccc(/C=N/NC(=O)COc2cccc(C)c2C)c1O", "inhibition": "2.99% (inactive)"}
{"molecule": "Cc1ccc(NC(=O)Cn2ccsc2=N)cc1F", "inhibition": "6.14% (inactive)"}
{"molecule": "Cc1cc(S(=O)(=O)NC2CCCC2)ccc1-n1cnnn1", "inhibition": "-4.47% (inactive)"}
{"molecule": "C=CCNC(=O)C(=O)Nc1ccccc1CC", "inhibition": "19.9% (inactive)"}
{"molecule": "CC(C)n1cnc2c(NCc3cccc(C(F)(F)F)c3)nc(Nc3ccncn3)nc21", "inhibition": "12.6% (inactive)"}
{"molecule": "CCOC(=O)CSc1ccc(C(=O)N2CCN(Cc3ccc(OC)c(OC)c3OC)CC2)cc1[N+](=O)[O-]", "inhibition": "-5.49% (inactive)"}
{"molecule": "CCCOc1cccc(C(=O)Nc2ccc3oc(-c4cccc5c(Br)cccc45)nc3c2)c1", "inhibition": "3.22% (inactive)"}
{"molecule": "N#C/C(=C/c1ccc(-c2ccc(F)cc2)o1)C(=O)N1CCCCC1", "inhibition": "-2.65% (inactive)"}
{"molecule": "O=C(C1CCN(Cc2nc3ccccc3[nH]2)CC1)N1CCN(c2ccccn2)CC1", "inhibition": "51.4% (active)"}
{"molecule": "CCc1ccc(OCCCCn2ccnc2)cc1", "inhibition": "62.2% (active)"}
{"molecule": "CCS(=O)(=O)N1CCC(c2nnc(C3CC3)s2)CC1", "inhibition": "1.6% (inactive)"}
{"molecule": "COC(=O)C1(C)NC(c2ccc(C)cc2)C2C(=O)N(c3ccc(C)cc3)C(=O)C21", "note": "(configuration not stated)", "inhibition": "10.8% (inactive)"}
{"molecule": "Cc1cc(Cl)c(OCCN2CCOCC2)c(Br)c1", "inhibition": "33.1% (inactive)"}
{"molecule": "COc1ccc(OC(=O)c2cccc(C(=O)OC(C)C)n2)cc1", "inhibition": "7.42% (inactive)"}
{"molecule": "COc1cc(C=O)ccc1OCCCN1CCCCC1", "inhibition": "34.3% (inactive)"}
{"molecule": "O=C(N/N=C/c1cc(Br)ccc1O)c1ccc(=O)[nH]n1", "inhibition": "80.2% (active)"}
{"molecule": "CN(C)/C=C/C=C/C=C1\\CCC\\C(=C/C=C/C=C/N(C)C)C1=O", "inhibition": "98.9% (active)"}
{"molecule": "COc1cc(/C=N/NC(=O)c2cccnc2)ccc1Oc1ccc([N+](=O)[O-])cc1[N+](=O)[O-]", "inhibition": "12.4% (inactive)"}
{"molecule": "COc1cc(/C=C2/SC(=S)N(C(CCSC)C(=O)O)C2=O)ccc1O", "note": "(configuration not stated)", "inhibition": "15.5% (inactive)"}
{"molecule": "Cc1ccccc1S(=O)(=O)Cc1ccc(C(=O)NCCCN2CCCCCC2)o1", "inhibition": "-6.96% (inactive)"}
{"molecule": "Cc1nc(NC(=O)c2cc(Br)ccc2Cl)sc1C", "inhibition": "53.2% (active)"}
{"molecule": "CC(=O)Oc1cccc(N2C(=O)c3cccnc3C2=O)c1", "inhibition": "38.1% (inactive)"}
{"molecule": "C=CCN=Cc1c(C)[nH]n(-c2ccc([N+](=O)[O-])cc2)c1=O", "inhibition": "0.33% (inactive)"}
{"molecule": "CN1CCC(N2CCN(c3ccccc3Cl)CC2)CC1", "inhibition": "55.2% (active)"}
{"molecule": "O=S(=O)(c1cc(Br)ccc1Br)N1CCN(CCO)CC1", "inhibition": "7.82% (inactive)"}
{"molecule": "O=C(CCN1C(=O)C2C3C=CC(C3)C2C1=O)Nc1ncc(S(=O)(=O)c2ccc([N+](=O)[O-])cc2)s1", "note": "(configuration not stated)", "inhibition": "2.57% (inactive)"}
{"molecule": "O=C(CCC(=O)OCc1ccc(Cl)cc1)Nc1ccc([N+](=O)[O-])cc1", "inhibition": "59.3% (active)"}
{"molecule": "CCOc1ccc(CN2CCCN(C)CC2)cc1", "inhibition": "60.4% (active)"}
{"molecule": "COCCCNC(=O)Nc1ccc(Cl)c(Cl)c1", "inhibition": "9.41% (inactive)"}
{"molecule": "CC1(C)CC(=O)C2=C(C1)Nc1ccccc1N(C(=O)Cc1ccccc1)C2c1cccc(F)c1", "note": "(configuration not stated)", "inhibition": "0.57% (inactive)"}
{"molecule": "O=C(NNC(=O)c1ccccn1)NC12CC3CC(CC(C3)C1)C2", "inhibition": "5.98% (inactive)"}
{"molecule": "CSc1ccccc1NC(=O)c1cc2nc(-c3ccc(Br)cc3)cc(C(F)(F)F)n2n1", "inhibition": "-5.34% (inactive)"}
{"molecule": "COc1ccc2c(c1)CC(C(=O)Nc1ccc(-c3cn[nH]c3)cc1OC(C)CN(C)C)CO2", "note": "(configuration not stated)", "inhibition": "13.3% (inactive)"}
{"molecule": "COc1cccc(OC)c1C(=O)N1CCN(Cc2cccnc2)CC1", "inhibition": "79.5% (active)"}
{"molecule": "COc1ccc(C(=O)N2CCN(Cc3cccc(OC)c3OC)CC2)cc1OC", "inhibition": "44.2% (inactive)"}
{"molecule": "CCOc1ccccc1N1CCN(CC2CC3C=CC2C3)CC1", "note": "(configuration not stated)", "inhibition": "4.32% (inactive)"}
{"molecule": "O=C1OC(c2ccc(F)cc2)=N/C1=C/c1ccc([N+](=O)[O-])cc1", "inhibition": "5.42% (inactive)"}
